Results taken from PubChem BioAssay (EPA / NIEHS).
Several values for one entry are separate records, joined by “and”; a condition that tells them apart may be missing. Equal entries are not always repeated. Inconclusive results are not listed. Some structures have more than one record in an assay (separate samples or runs), and their calls can disagree. Activity calls are given as the source filed them. Rule for the calls, unless noted: active = hit-call score of the fitted dose curve at least 0.9, where 1 is the maximum; inconclusive = response in the unintended direction; inactive = score below 0.9.

Columns and labels:
[1] = molecular target: zebrafish Estrogen Receptor (ER1), esr1 (gene 259252) (UniProt P57717); experiment: ATG_zfER1_XSP2: Attagene TRANS-FACTORIAL Multi-Species (XSP2) HepG2 Assay for zebrafish Estrogen Receptor (ER1) (AID 2283816)
zebrafish Estrogen Receptor (ER1), esr1 (gene 259252), sequence (P57717 whole entry, looked up, the tested form may be a part): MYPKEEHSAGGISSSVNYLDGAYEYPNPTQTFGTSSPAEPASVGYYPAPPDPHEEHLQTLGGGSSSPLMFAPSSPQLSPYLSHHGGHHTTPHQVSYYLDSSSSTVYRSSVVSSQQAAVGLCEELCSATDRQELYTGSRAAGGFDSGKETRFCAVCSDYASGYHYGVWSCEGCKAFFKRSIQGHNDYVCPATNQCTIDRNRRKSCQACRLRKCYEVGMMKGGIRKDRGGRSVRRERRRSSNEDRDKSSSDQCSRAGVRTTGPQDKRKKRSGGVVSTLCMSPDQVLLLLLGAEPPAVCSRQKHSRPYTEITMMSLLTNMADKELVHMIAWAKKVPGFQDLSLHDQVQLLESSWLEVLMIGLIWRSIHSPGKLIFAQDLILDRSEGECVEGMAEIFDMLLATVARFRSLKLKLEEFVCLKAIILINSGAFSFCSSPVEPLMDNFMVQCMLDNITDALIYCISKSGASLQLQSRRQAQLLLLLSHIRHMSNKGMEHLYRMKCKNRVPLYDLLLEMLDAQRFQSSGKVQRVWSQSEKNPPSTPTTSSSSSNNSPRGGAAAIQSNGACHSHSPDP
Outline: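 HepG2 cells transiently transfected with a GAL4-UAS reporter and a chimeric zebrafish ER1-Gal4 construct, dosed 24 h. Reporter mRNA quantified by RT-PCR, labelling, HpaI digestion and capillary electrophoresis, relative to DMSO.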

[2] = molecular target: chicken Estrogen Receptor (ERa), ESR1 (gene 396099) (UniProt P06212); experiment: ATG_chERa_XSP2: Attagene TRANS-FACTORIAL Multi-Species (XSP2) HepG2 Assay for chicken Estrogen Receptor (ERa) (AID 2283817);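 note: actives raise reporter signal above DMSO so AC50 reflects ER activation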
chicken Estrogen Receptor (ERa), ESR1 (gene 396099), sequence (P06212 whole entry, looked up, the tested form may be a part): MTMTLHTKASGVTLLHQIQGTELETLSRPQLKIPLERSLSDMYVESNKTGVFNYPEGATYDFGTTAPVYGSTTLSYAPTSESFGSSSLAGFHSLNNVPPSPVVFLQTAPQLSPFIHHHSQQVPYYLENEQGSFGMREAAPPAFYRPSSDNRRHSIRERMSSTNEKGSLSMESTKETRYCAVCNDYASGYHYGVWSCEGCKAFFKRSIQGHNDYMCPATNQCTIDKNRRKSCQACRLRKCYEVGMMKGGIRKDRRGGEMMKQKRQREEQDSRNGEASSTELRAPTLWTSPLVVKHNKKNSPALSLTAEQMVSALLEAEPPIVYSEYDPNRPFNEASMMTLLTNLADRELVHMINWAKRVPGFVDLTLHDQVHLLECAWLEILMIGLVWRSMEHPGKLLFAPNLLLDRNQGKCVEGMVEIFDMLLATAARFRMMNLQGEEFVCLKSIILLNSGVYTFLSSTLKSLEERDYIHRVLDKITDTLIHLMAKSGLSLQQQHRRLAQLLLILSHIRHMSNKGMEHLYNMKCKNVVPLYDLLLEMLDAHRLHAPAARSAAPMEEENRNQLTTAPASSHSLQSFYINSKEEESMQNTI
Outline: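 Transiently transfected HepG2 cells expressing chimeric chicken ERa-GAL4 reporter units, dosed 24 h with 3 nM 6-alpha-fluorotestosterone and 1.5 nM norgestrel present. Reporter mRNA measured by RT-PCR and capillary electrophoresis; gain-of-signal fitted relative to DMSO.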

[3] = tested on: zebrafish Estrogen Receptor (ER2a), gene 317734; experiment: ATG_zfER2a_XSP2: Attagene TRANS-FACTORIAL Multi-Species (XSP2) HepG2 Assay for zebrafish Estrogen Receptor (ER2a) (AID 2283818);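 note: hits raise reporter mRNA so AC50 reflects activation of zebrafish ER2a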
Outline: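 HepG2 cells transiently transfected with GAL4-UAS reporter units and chimeric zebrafish ER2a-Gal4, exposed 24 h; medium contains 3 nM 6-alpha-fluorotestosterone and 1.5 nM norgestrel. Reporter mRNA quantified by RT-PCR, HpaI digestion, capillary electrophoresis; gain versus DMSO.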

[4] = tested on: frog Estrogen Receptor (ER), gene 398734; experiment: ATG_frER1_XSP2: Attagene TRANS-FACTORIAL Multi-Species (XSP2) HepG2 Assay for frog Estrogen Receptor (ER) (AID 2283821);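 note: hits raise reporter mRNA above DMSO baseline so potency means agonist or activator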
Outline: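 HepG2 cells transiently transfected with GAL4-UAS reporter units expressing a chimeric frog ER-Gal4 protein; 24 h exposure. Reporter mRNA quantified by RT-PCR, fluorescent labelling and capillary electrophoresis; gain of signal fitted against DMSO baseline.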

[5] = ATG_M_19_XSP2: Attagene TRANS-FACTORIAL Multi-Species (XSP2) HepG2 Assay for M32 Transcription Factor (Internal Marker) (AID 2283822)
Outline: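 Internal background marker in a multi-species nuclear receptor TRANS panel: transfected HepG2 cells exposed 24 h, with 3 nM 6-alpha-fluorotestosterone and 1.5 nM norgestrel present. Readout is RT-PCR of reporter transcripts resolved by capillary electrophoresis, gain-of-signal versus DMSO.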

[6] = tested on: zebrafish Estrogen Receptor (ER2b), gene 317733; experiment: ATG_zfER2b_XSP2: Attagene TRANS-FACTORIAL Multi-Species (XSP2) HepG2 Assay for zebrafish Estrogen Receptor (ER2b) (AID 2283823);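 note: fitted upward as reporter gain over DMSO so potency reflects activation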
Outline: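 Reporter transcripts quantified by RT-PCR, fluorescent labelling and capillary electrophoresis after 24 h dosing of transfected HepG2 expressing zebrafish ER2b-GAL4 fusion. Medium contained 3 nM 6-alpha-fluorotestosterone plus 1.5 nM norgestrel; DMSO baseline.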

[7] = molecular target: Estrogen receptor (Homo sapiens) (UniProt P03372); experiment: ATG_hERa_XSP2: Attagene TRANS-FACTORIAL Multi-Species (XSP2) HepG2 Assay for human Estrogen Receptor (ERa) (AID 2283827)
Estrogen receptor (Homo sapiens), sequence (P03372 whole entry, looked up, the tested form may be a part): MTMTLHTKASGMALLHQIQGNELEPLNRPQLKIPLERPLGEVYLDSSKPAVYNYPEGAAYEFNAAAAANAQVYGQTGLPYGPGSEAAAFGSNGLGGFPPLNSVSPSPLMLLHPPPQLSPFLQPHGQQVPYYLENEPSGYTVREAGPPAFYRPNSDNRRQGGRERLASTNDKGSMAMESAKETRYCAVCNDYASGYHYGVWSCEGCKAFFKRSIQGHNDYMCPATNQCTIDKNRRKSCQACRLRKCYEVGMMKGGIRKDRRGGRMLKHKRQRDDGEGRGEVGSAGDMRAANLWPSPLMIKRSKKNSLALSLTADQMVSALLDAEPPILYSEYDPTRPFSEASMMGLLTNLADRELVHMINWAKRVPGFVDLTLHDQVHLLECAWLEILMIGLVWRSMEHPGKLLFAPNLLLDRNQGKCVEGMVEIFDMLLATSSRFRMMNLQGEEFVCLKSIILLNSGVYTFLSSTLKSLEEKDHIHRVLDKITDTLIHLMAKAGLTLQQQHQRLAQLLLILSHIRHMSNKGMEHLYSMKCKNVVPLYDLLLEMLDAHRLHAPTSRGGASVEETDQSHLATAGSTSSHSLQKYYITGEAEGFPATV
Outline: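 HepG2 cells transiently transfected with multiplexed GAL4-UAS reporters driven by chimeric receptor-Gal4 proteins, dosed 24 h with 3 nM 6-alpha-fluorotestosterone and 1.5 nM norgestrel present. Reporter mRNA by RT-PCR and capillary electrophoresis; gain-of-signal fit versus DMSO.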

[8] = tested on: frog Estrogen Receptor (ER2), gene 100174814; experiment: ATG_frER2_XSP2: Attagene TRANS-FACTORIAL Multi-Species (XSP2) HepG2 Assay for frog Estrogen Receptor (ER2) (AID 2283828)
Outline: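 HepG2 cells transiently transfected with multiplexed GAL4-UAS reporter units expressing chimeric frog ER2–Gal4 protein; reporter mRNA measured 24 h after chemical dosing by RT-PCR, fluorescent labeling and capillary electrophoresis. Gain-of-signal fitted relative to DMSO baseline.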

[9] = molecular target: Peroxisome proliferator-activated receptor gamma (Homo sapiens) (UniProt P37231); experiment: ATG_hPPARg_XSP2: Attagene TRANS-FACTORIAL Multi-Species (XSP2) HepG2 Assay for human Peroxisome Proliferator-activated Receptor gamma (PPARg) (AID 2283829);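 note: actives raise reporter mRNA above DMSO so AC50 reflects PPARg activation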
Peroxisome proliferator-activated receptor gamma (Homo sapiens), sequence (P37231 whole entry, looked up, the tested form may be a part): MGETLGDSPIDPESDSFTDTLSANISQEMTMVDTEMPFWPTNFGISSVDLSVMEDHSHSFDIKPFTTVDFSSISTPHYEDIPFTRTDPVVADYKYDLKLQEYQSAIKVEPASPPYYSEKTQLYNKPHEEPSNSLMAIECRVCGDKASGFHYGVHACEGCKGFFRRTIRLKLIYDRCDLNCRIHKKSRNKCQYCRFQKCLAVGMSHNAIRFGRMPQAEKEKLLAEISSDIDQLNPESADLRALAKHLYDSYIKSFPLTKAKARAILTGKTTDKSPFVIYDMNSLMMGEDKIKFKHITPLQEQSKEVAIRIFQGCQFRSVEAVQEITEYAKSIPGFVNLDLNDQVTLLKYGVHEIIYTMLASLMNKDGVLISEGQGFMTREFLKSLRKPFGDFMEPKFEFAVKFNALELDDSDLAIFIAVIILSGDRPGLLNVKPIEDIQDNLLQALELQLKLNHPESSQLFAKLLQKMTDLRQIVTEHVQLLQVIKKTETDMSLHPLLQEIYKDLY
Outline: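 HepG2 cells transiently transfected with GAL4-UAS reporter units driven by chimeric NR-Gal4 proteins; androgen receptor stimulated with 3 nM 6-alpha-fluorotestosterone and 1.5 nM norgestrel. After 24 h, reporter mRNA quantified by RT-PCR and capillary electrophoresis versus DMSO.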

[10] = molecular target: mouse Peroxisome Proliferator-activated Receptor gamma (PPARg), Pparg (gene 19016) (UniProt P37238); experiment: ATG_mPPARg_XSP2: Attagene TRANS-FACTORIAL Multi-Species (XSP2) HepG2 Assay for mouse Peroxisome Proliferator-activated Receptor gamma (PPARg) (AID 2283830);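 note: hits are gains in reporter mRNA above DMSO so AC50 marks activation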
mouse Peroxisome Proliferator-activated Receptor gamma (PPARg), Pparg (gene 19016), sequence (P37238 whole entry, looked up, the tested form may be a part): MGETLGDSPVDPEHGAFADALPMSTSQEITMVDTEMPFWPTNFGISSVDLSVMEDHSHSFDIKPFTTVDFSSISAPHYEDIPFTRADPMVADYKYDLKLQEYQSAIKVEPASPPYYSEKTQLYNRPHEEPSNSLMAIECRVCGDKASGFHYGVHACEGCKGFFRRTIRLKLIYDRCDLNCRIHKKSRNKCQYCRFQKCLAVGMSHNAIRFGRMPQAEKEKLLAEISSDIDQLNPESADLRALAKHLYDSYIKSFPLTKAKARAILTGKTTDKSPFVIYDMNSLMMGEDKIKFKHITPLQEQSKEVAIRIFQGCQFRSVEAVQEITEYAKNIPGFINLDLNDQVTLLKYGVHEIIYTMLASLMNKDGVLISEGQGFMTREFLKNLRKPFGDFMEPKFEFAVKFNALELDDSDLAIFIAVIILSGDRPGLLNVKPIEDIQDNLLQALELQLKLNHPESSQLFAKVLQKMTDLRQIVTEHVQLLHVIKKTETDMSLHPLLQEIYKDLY
Outline: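 HepG2 cells transiently transfected with GAL4-UAS reporter units for chimeric NR-Gal4 proteins including mouse PPARg, exposed 24 h; medium contained 3 nM 6-alpha-fluorotestosterone and 1.5 nM norgestrel. Reporter mRNA quantified by RT-PCR, HpaI digestion and capillary electrophoresis, vs DMSO.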

[11] = molecular target: Nuclear receptor subfamily 1 group I member 2 (Mus musculus) (UniProt O54915); experiment: ATG_mPXR_XSP2: Attagene TRANS-FACTORIAL Multi-Species (XSP1) HepG2 Assay for mouse Pregnane X Receptor (PXR) (AID 2283831)
Nuclear receptor subfamily 1 group I member 2 (Mus musculus), sequence (O54915 whole entry, looked up, the tested form may be a part): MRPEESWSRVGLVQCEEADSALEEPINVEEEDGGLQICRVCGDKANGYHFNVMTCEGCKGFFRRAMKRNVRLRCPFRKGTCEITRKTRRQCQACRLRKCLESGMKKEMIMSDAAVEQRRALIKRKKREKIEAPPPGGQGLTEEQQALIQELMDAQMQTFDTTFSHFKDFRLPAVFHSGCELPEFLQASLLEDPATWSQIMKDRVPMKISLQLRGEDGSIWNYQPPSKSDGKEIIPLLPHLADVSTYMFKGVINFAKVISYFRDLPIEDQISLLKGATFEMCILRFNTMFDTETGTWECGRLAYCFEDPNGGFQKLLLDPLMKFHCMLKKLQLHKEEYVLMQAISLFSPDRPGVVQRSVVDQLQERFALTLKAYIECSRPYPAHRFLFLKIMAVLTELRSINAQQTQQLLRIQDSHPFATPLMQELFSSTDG
Outline: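 HepG2 cells transiently transfected with GAL4-UAS reporter units expressing chimeric NR-Gal4 proteins; 24 h compound exposure. Reporter mRNA quantified by RT-PCR and capillary electrophoresis fluorescence; gain of signal fitted against DMSO.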

[12] = molecular target: zebrafish Thyroid Hormone Receptor alpha (TRa), thraa (gene 30670) (UniProt Q98867); experiment: ATG_zfTRa_XSP2: Attagene TRANS-FACTORIAL Multi-Species (XSP1) HepG2 Assay for zebrafish Thyroid Hormone Receptor alpha (TRa) (AID 2283832);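 note: actives raise zebrafish TRa-Gal4 reporter transcript above DMSO baseline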
zebrafish Thyroid Hormone Receptor alpha (TRa), thraa (gene 30670), sequence (Q98867 whole entry, looked up, the tested form may be a part): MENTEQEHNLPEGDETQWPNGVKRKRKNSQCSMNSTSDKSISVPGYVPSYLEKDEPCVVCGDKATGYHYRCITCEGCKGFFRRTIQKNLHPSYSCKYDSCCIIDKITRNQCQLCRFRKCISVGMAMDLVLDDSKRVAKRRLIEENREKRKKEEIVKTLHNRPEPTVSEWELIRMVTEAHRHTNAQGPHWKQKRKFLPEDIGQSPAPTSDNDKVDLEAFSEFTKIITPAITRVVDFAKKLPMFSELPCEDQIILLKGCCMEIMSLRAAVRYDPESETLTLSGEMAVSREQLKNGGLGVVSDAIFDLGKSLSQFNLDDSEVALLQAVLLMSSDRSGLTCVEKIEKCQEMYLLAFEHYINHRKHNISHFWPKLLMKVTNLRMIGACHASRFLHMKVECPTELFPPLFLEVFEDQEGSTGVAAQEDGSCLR
Outline: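 Chimeric receptor-Gal4 activity was assessed in transfected human liver HepG2 cells 24 h after dosing, using reporter transcript levels detected by RT-PCR and capillary electrophoresis. DMSO served as baseline.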

[13] = tested on: zebrafish Peroxisome Proliferator-activated Receptor gamma (PPARg), gene 557037; experiment: ATG_zfPPARg_XSP2: Attagene TRANS-FACTORIAL Multi-Species (XSP2) HepG2 Assay for zebrafish Peroxisome Proliferator-activated Receptor gamma (PPARg) (AID 2283833);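 note: actives increase reporter signal over DMSO so AC50 reflects activation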
Outline: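 HepG2 cells transiently transfected with multiplexed GAL4-UAS reporter units expressing chimeric NR-Gal4 receptors, dosed 24 h. Reporter mRNA quantified by RT-PCR, fluorescent labelling, HpaI digestion and capillary electrophoresis; gain of signal fitted against DMSO.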

[14] = tested on: turtle Thyroid Hormone Receptor, alpha (TRa), gene 101949057; experiment: ATG_trTRa_XSP2: Attagene TRANS-FACTORIAL Multi-Species (XSP1) HepG2 Assay for turtle Thyroid Hormone Receptor, alpha (TRa) (AID 2283834);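 note: hits raise reporter mRNA over the DMSO baseline so AC50 marks activators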
Outline: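 HepG2 cells transiently transfected with GAL4-UAS reporter units for chimeric turtle TRa-Gal4; mRNA measured 24 h after dosing by RT-PCR and capillary electrophoresis fluorescence, gain of signal fitted against DMSO.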

[15] = ATG_M_61_XSP2: Attagene TRANS-FACTORIAL Multi-Species (XSP2) HepG2 Assay for M61 Transcription Factor (Internal Marker) (AID 2283835; active = hit-call score of the fitted dose curve at least 0.9, where 1 is the maximum; inactive = score below 0.9;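 note: active means a rise in signal above the DMSO baseline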)
Outline: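 HepG2 cells transiently transfected with multiple GAL4-UAS reporter units; reporter mRNA measured 24 h after dosing by RT-PCR, fluorescent labelling and capillary electrophoresis. Medium contained 3 nM 6-alpha-fluorotestosterone and 1.5 nM norgestrel; internal marker, DMSO baseline.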

[16] = molecular target: zebrafish Thyroid Hormone Receptor beta (TRb), thrb (gene 30607) (UniProt Q9PVE4); experiment: ATG_zfTRb_XSP2: Attagene TRANS-FACTORIAL Multi-Species (XSP1) HepG2 Assay for zebrafish Thyroid Hormone Receptor beta (TRb) (AID 2283836)
zebrafish Thyroid Hormone Receptor beta (TRb), thrb (gene 30607), sequence (Q9PVE4 whole entry, looked up, the tested form may be a part): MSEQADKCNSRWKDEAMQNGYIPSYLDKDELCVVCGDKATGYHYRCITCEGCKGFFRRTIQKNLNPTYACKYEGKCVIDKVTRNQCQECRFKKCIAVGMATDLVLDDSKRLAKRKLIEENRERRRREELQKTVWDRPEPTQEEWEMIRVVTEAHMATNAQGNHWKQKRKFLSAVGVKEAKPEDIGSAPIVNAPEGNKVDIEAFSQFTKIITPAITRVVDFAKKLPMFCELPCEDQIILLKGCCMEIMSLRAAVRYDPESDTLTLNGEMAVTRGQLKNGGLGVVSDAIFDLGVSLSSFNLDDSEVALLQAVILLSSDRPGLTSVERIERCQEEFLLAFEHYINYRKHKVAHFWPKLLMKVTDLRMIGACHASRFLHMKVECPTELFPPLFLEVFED
Outline: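 Fluorescence of labelled reporter cDNA fragments, separated by capillary electrophoresis, gives mRNA induction from exogenous NR-Gal4 chimeras in transiently transfected HepG2 cells after 24 h dosing; 3 nM 6-alpha-fluorotestosterone and 1.5 nM norgestrel included in the run.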

[17] = ATG_XTT_Cytotoxicity_XSP2: Cytotoxicity Assessment in the Attagene TRANS-FACTORIAL Multi-Species (XSP2) HepG2 Assay (AID 2283837)
Outline: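 HepG2 cells, transiently transfected with multiple reporter constructs, exposed to chemical for 24 h. Cell number assessed with XTT fluorescence read-out; loss of signal fitted relative to DMSO.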

[18] = molecular target: human Thyroid hormone Receptor alpha (TRa), THRA (gene 7067) (UniProt P10827); experiment: ATG_hTRa_XSP2: Attagene TRANS-FACTORIAL Multi-Species (XSP2) HepG2 Assay for human Thyroid hormone Receptor alpha (TRa) (AID 2283838)
human Thyroid hormone Receptor alpha (TRa), THRA (gene 7067), sequence (P10827 whole entry, looked up, the tested form may be a part): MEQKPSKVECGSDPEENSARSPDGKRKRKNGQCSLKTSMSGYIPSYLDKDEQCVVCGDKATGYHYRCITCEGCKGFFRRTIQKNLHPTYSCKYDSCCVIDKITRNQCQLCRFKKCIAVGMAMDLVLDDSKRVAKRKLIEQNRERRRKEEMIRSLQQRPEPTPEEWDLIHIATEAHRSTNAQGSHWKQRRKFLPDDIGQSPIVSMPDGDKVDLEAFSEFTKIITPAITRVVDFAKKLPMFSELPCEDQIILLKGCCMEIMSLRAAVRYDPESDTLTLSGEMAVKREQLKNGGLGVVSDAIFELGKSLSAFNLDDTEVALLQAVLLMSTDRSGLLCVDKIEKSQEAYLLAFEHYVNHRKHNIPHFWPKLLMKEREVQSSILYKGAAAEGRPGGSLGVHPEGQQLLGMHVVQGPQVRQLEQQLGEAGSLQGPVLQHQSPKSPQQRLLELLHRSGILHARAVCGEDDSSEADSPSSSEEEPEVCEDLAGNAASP
Outline: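 HepG2 cells transiently transfected with multiplexed GAL4-UAS reporter units and exogenous NR-GAL4 chimeras; 24 h chemical exposure with 3 nM 6-alpha-fluorotestosterone and 1.5 nM norgestrel present. Reporter mRNA measured by RT-PCR, FAM labelling, HpaI digestion, capillary electrophoresis; gain-of-signal versus DMSO.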

[19] = tested on: chicken Androgen Receptor (AR), gene 422165; experiment: ATG_chAR_XSP2: Attagene TRANS-FACTORIAL Multi-Species (XSP2) HepG2 Assay for chicken Androgen Receptor (AR) (AID 2283819);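 note: hits raise reporter mRNA above DMSO so potency is for activation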
Outline: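 HepG2 cells transiently transfected with chicken AR–GAL4 chimeric reporter constructs, stimulated with 3 nM 6-alpha-fluorotestosterone plus 1.5 nM norgestrel, dosed 24 h. Reporter mRNA quantified by RT-PCR and capillary electrophoresis; gain of signal fitted versus DMSO.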

[20] = tested on: frog Androgen Receptor (AR), gene 399456; experiment: ATG_frAR_XSP2: Attagene TRANS-FACTORIAL Multi-Species (XSP2) HepG2 Assay for frog Androgen Receptor (AR) (AID 2283824);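 note: actives raise reporter signal above DMSO so AC50 reflects agonist-like induction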
Outline: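 HepG2 cells transiently transfected with GAL4-UAS reporter units and frog (Xenopus laevis) AR-Gal4 chimera; reporter mRNA measured 24 h after dosing by RT-PCR and capillary electrophoresis. Gain of signal fitted relative to DMSO baseline.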

Measured: AC50

COC(=O)c1c(C)cc(O)c(C)c1O
inactive: [1] | [5] | [10] | [12] | [13] | [14] | [15] | [16] | [17] | [18]
active: [1] 27.5 µM | [2] 19.8 µM and 28.8 µM | [3] 7.57 µM and 27.3 µM | [4] 12.1 µM and 17.5 µM | [6] 39.7 µM and 71.2 µM | [7] 10.5 µM and 53.7 µM | [8] 27.7 µM and 27.2 µM | [9] 100 µM and 66.6 µM | [10] 64.5 µM | [11] 10.7 µM and 27.3 µM

O=C(c1ccc(O)cc1)c1ccc(O)cc1O
inactive: [20] | [9] | [10] | [12] | [15] | [16] | [18]
active: [1] 4.75 µM | [2] 3.03 µM | [3] 2.27 µM | [19] 10 µM | [4] 3.84 µM | [6] 3.62 µM | [7] 3.48 µM | [8] 2.54 µM
